Experimental data from PubChem BioAssay (EPA / NIEHS).
“And” between values parts separate entries of the source, which are not always exact repeats. Equal entries are not always repeated. Records with an inconclusive call do not appear. The source made the active and inactive calls. The calls were made as follows: active = hit-call score of the fitted dose curve at least 0.9, where 1 is the maximum; inconclusive = response in the unintended direction; inactive = score below 0.9.

What was measured:
[1] = biological target: human Caspase 2 (CASP2), CASP2 (gene 835) (UniProt P42575); test: NVS_ENZ_hCASP2: NovaScreen (NVS) Enzymatic Assay for human Caspase 2 (CASP2) (AID 2283135)
Summary of the method: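 Single-point duplicate testing at 25 uM preceded concentration series topping at 50 uM. Activity of the recombinant E. coli-derived protease was followed by fluorescent substrate cleavage 1 h post-dosing, relative to DMSO.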

[2] = biological target: human AMP-activated Protein Kinase, alpha 1 (AMPKa1), PRKAA1 (gene 5562) (UniProt Q13131); test: NVS_ENZ_hAMPKa1: NovaScreen (NVS) Enzymatic Assay for human AMP-activated Protein Kinase, alpha 1 (AMPKa1) (AID 2283130)
Summary of the method: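 Compounds were screened in duplicate at 25 uM, and those reaching ~30% inhibition were titrated up to 50 uM. The enzyme was recombinant human AMPKα1, and kinase turnover was read by fluorescence/mobility shift 1 h post-dosing as loss of signal versus DMSO.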

[3] = biological target: CDK2 (gene 1017) (UniProt P24941); test: NVS_ENZ_hCDK2: NovaScreen (NVS) Enzymatic Assay for human Cyclin-Cependent Kinase 2 (CDK2) (AID 2283144)
Summary of the method: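 Compounds screened in duplicate at 25 uM, then in singleton concentration-response to a maximum of 50 uM, against recombinant CDK2; kinase activity read 1 hr after dosing by fluorescence with mobility-shift separation of substrate and product.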

[4] = biological target: Caspase-3 (Homo sapiens) (UniProt P42574); test: NVS_ENZ_hCASP3: NovaScreen (NVS) Enzymatic Assay for human Caspase 3 (CASP3) (AID 2283139)
Summary of the method: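 Single-concentration screening at 25 uM in duplicate, with concentration-response follow-up to a 50 uM maximum for chemicals passing the threshold. Caspase-3 (human, E. coli-expressed) activity was read as substrate fluorescence after 1 h, with loss of signal relative to DMSO.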

[5] = biological target: human Beta-secretase (BACE), BACE1 (gene 23621) (UniProt P56817); test: NVS_ENZ_hBACE: NovaScreen (NVS) Enzymatic Assay for human Beta-secretase (BACE) (AID 2283140);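 also: hits are inhibitors that reduce fluorescent substrate signal versus DMSO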
Summary of the method: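 Fluorescence intensity read-out of protease activity defines this endpoint; signal loss relative to DMSO baseline marks inhibition. Recombinant enzyme from SF9 cells, cell-free format, 1 h exposure. Single-concentration duplicate screen (25 uM) precedes concentration-series follow-up.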

[6] = biological target: human Acetylcholinesterase (AChE), ACHE (gene 43) (UniProt P22303); test: NVS_ENZ_hAChE: NovaScreen (NVS) Enzymatic Assay for human Acetylcholinesterase (AChE) (AID 2283129)
Summary of the method: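 Actives from a duplicate single-point screen (25 uM) were followed up in concentration series. Enzyme activity read by absorbance (colorimetric) 0.33 hour after dosing, cell-free, normalized to DMSO, with loss of signal scored.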

[7] = biological target: human Casein Kinase 1-delta (CK1D), CSNK1D (gene 1453) (UniProt P48730); test: NVS_ENZ_hCK1D: NovaScreen (NVS) Enzymatic Assay for human Casein Kinase 1-delta (CK1D) (AID 2283148)
Summary of the method: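 Recombinant human CK1-delta, cell-free; fluorescent substrate with electrophoretic mobility-shift separation of product, read 1 h after dosing. Single 25 uM duplicate screen, then concentration-response up to 50 uM; loss of signal vs DMSO.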

[8] = biological target: human AKT serine/threonine Kinase 2 (AKT2), AKT2 (gene 208) (UniProt P31751); test: NVS_ENZ_hAKT2: NovaScreen (NVS) Enzymatic Assay for human AKT serine/threonine Kinase 2 (AKT2) (AID 2283141)
Summary of the method: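 Cell-free fluorescence/electrophoretic mobility shift readout of recombinant human AKT2 activity, 1 h after chemical dosing. Duplicate primary screen at 25 uM, then singleton concentration-response up to 50 uM; loss of signal versus DMSO baseline.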

[9] = biological target: human Colony Stimulating Factor 1 Receptor (CSF1R), CSF1R (gene 1436) (UniProt P07333); test: NVS_ENZ_hCSF1R: NovaScreen (NVS) Enzymatic Assay for human Colony Stimulating Factor 1 Receptor (CSF1R) (AID 2283150)
Summary of the method: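 Compounds screened in duplicate at 25 uM, then concentration-response (top 50 uM) for those passing threshold such as 30% inhibition; recombinant CSF1R activity measured 1 h post-dosing via fluorescent substrate/product mobility-shift separation, loss of signal versus DMSO.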

[10] = biological target: human AKT serine/threonine Kinase 1 (AKT1), AKT1 (gene 207) (UniProt P31749); test: NVS_ENZ_hAKT1: NovaScreen (NVS) Enzymatic Assay for human AKT serine/threonine Kinase 1 (AKT1) (AID 2283138)
Summary of the method: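 Compounds were first tested in duplicate at 25 uM, and those passing a threshold such as 30% inhibition were run in concentration-response to a maximum of 50 uM. Enzyme activity was measured after 1 h by fluorescence following substrate/product mobility-shift separation.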

[11] = biological target: human Acid Phosphatase 1 (ACP1), ACP1 (gene 52) (UniProt P24666); test: NVS_ENZ_hACP1: NovaScreen (NVS) Enzymatic Assay for human Acid Phosphatase 1 (ACP1) (AID 2283136)
Summary of the method: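 Cell-free fluorescence read-out of phosphatase activity, substrate and product separated by mobility shift, taken 1.5 h after compound addition; protein produced in Sf9. Single 25 uM duplicate screen, followed by concentration series for actives, scored as signal loss relative to DMSO.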

[12] = biological target: human Caspase 5 (CASP5), CASP5 (gene 838) (UniProt P51878); test: NVS_ENZ_hCASP5: NovaScreen (NVS) Enzymatic Assay for human Caspase 5 (CASP5) (AID 2283137)
Summary of the method: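 Chemicals were first tested in duplicate at 25 uM against recombinant caspase 5 from E. coli. Activity was read by fluorescence intensity 2 hours after dosing. Those passing a preset inhibition threshold were retested in singleton concentration-response up to 50 uM.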

[13] = biological target: human Aurora Kinase A - serine/threonine-protein Kinase 6 (AurA), AURKA (gene 6790) (UniProt O14965); test: NVS_ENZ_hAurA: NovaScreen (NVS) Enzymatic Assay for human Aurora Kinase A - serine/threonine-protein Kinase 6 (AurA) (AID 2283142)
Summary of the method: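 Recombinant human AurA activity read by fluorescence after mobility-shift separation of product from substrate; 1 hour incubation. Chemicals first run in duplicate at 25 uM, then concentration series to 50 uM if over threshold; fitted relative to DMSO.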

[14] = tested on: rat CYP2B1, gene 24300; test: NVS_ADME_rCYP2B1: NovaScreen (NVS) CYP450-related Enzyme Activity (ADME) Assay for rat CYP2B1 (AID 2283117)
Summary of the method: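 Cell-free fluorescence enzyme assay, recombinant rat CYP2B1, 0.75 h after dosing. Single-concentration duplicates at 10 uM preceded concentration series (max 20 uM) for actives; acetonitrile as negative-control baseline.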

[15] = biological target: human Caspase 10 (CASP10), CASP10 (gene 843) (UniProt Q92851); test: NVS_ENZ_hCASP10: NovaScreen (NVS) Enzymatic Assay for human Caspase 10 (CASP10) (AID 2283133)
Summary of the method: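 Fluorescence-intensity enzyme read-out of E. coli-expressed CASP10 activity, 1 h after compound. Single-point duplicates at 25 uM preceded concentration-response testing (top 50 uM) of hits; inhibition expressed as signal loss versus DMSO.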

[16] = biological target: rat CYP2D1, Cyp2d1 (gene 266684) (UniProt P10633); test: NVS_ADME_rCYP2D1: NovaScreen (NVS) CYP450-related Enzyme Activity (ADME) Assay for rat CYP2D1 (AID 2283122)
Summary of the method: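 Rat CYP2D1 enzyme activity measured by fluorescence intensity in a cell-free format, 0.75 h post-dosing, acetonitrile as negative control. Screening at 10 uM in duplicate, with actives followed in concentration series up to 20 uM.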

[17] = tested on: rat CYP3A1, gene 25642; test: NVS_ADME_rCYP3A1: NovaScreen (NVS) CYP450-related Enzyme Activity (ADME) Assay for rat CYP3A1 (AID 2283126)
Summary of the method: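 Compounds went first at 10 uM duplicate, then to series with 20 uM maximum. Fluorescence from substrate turnover by the recombinant enzyme was measured 0.5 h post-dosing, inhibition scored against acetonitrile vehicle.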

[18] = biological target: rat CYP3A2, Cyp3a2 (gene 266682) (UniProt P05183); test: NVS_ADME_rCYP3A2: NovaScreen (NVS) CYP450-related Enzyme Activity (ADME) Assay for rat CYP3A2 (AID 2283128)
Summary of the method: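 Fluorescence readout of extracted rat CYP3A2 activity 0.5 h post-dose, acetonitrile as negative control. Single-point testing in duplicate at 10 uM, followed by concentration series to a 20 uM maximum for actives.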

[19] = biological target: rat CYP2C11, Cyp2c11 (gene 29277) (UniProt P08683); test: NVS_ADME_rCYP2C11: NovaScreen (NVS) CYP450-related Enzyme Activity (ADME) Assay for rat CYP2C11 (AID 2283118)
Summary of the method: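 Screened first at 10 uM in duplicate, hits followed by concentration-response. Recombinant rat enzyme activity monitored by fluorescence 0.33 h post-dosing, normalised to acetonitrile negative control.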

[20] = biological target: human Caspase 8 (CASP8), CASP8 (gene 841) (UniProt Q14790); test: NVS_ENZ_hCASP8: NovaScreen (NVS) Enzymatic Assay for human Caspase 8 (CASP8) (AID 2283146)
Summary of the method: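 The primary screen tested compounds in duplicate at a single 25 uM concentration, with actives followed up in concentration series. Activity of recombinant (E. coli) protease was measured by fluorescence 1 h post-dose, as signal loss against DMSO.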

Chain of human AMP-activated Protein Kinase, alpha 1 (AMPKa1), PRKAA1 (gene 5562) (Q13131 whole entry, looked up): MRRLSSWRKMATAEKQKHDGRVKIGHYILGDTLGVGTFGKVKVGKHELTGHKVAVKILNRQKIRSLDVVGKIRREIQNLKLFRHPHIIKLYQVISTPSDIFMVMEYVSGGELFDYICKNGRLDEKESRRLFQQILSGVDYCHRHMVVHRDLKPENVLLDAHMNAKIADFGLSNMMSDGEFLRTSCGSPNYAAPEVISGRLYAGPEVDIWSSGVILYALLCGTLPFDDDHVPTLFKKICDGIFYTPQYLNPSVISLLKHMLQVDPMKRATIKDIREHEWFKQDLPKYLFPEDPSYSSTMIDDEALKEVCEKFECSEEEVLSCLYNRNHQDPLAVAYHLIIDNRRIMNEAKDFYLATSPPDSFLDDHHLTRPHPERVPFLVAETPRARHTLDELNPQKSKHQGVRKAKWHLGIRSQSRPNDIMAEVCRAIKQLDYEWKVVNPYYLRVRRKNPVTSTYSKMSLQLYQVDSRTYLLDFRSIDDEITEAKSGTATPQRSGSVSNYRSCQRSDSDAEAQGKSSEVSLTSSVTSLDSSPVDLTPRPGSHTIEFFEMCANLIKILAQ
Chain of human Caspase 8 (CASP8), CASP8 (gene 841) (Q14790 whole entry, looked up): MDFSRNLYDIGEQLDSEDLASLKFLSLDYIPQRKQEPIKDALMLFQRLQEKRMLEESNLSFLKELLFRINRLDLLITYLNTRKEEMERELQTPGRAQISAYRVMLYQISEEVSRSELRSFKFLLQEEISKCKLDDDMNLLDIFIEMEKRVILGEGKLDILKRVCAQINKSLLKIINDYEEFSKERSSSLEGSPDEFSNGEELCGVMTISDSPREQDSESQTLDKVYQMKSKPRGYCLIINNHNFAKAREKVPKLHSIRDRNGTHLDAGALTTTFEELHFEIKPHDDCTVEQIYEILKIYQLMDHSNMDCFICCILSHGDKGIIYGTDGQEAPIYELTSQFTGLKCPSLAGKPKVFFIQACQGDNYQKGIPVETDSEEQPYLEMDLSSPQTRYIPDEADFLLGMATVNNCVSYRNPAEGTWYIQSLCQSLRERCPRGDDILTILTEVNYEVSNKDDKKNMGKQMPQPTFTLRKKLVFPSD
Chain of rat CYP2C11, Cyp2c11 (gene 29277) (P08683 whole entry, looked up): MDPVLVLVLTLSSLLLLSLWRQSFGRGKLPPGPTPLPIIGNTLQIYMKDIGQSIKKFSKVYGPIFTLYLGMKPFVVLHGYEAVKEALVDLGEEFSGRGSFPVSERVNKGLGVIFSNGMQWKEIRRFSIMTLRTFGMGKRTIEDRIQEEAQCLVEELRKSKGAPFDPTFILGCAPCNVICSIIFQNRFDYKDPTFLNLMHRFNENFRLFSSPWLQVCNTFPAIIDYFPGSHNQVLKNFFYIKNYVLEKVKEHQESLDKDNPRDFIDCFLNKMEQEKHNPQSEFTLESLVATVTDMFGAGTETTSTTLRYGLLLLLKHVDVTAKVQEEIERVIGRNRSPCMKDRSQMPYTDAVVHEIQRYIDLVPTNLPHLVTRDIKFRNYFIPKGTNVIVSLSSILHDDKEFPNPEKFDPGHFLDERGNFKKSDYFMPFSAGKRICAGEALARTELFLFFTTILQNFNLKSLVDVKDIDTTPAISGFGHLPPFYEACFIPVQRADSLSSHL
Chain of human AKT serine/threonine Kinase 2 (AKT2), AKT2 (gene 208) (P31751 whole entry, looked up): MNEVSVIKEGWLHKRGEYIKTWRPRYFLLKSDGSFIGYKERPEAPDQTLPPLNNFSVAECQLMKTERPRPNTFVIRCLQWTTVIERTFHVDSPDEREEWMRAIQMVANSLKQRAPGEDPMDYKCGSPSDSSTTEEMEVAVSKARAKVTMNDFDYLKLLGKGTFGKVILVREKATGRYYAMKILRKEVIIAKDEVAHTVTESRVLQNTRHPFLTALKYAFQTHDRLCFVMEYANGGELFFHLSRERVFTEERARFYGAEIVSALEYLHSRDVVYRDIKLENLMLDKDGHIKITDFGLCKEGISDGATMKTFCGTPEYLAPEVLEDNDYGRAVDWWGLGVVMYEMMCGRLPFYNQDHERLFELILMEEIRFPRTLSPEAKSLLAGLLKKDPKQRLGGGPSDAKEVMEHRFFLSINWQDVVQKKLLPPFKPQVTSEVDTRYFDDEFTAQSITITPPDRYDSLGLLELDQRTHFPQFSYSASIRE
Chain of human Beta-secretase (BACE), BACE1 (gene 23621) (P56817 whole entry, looked up): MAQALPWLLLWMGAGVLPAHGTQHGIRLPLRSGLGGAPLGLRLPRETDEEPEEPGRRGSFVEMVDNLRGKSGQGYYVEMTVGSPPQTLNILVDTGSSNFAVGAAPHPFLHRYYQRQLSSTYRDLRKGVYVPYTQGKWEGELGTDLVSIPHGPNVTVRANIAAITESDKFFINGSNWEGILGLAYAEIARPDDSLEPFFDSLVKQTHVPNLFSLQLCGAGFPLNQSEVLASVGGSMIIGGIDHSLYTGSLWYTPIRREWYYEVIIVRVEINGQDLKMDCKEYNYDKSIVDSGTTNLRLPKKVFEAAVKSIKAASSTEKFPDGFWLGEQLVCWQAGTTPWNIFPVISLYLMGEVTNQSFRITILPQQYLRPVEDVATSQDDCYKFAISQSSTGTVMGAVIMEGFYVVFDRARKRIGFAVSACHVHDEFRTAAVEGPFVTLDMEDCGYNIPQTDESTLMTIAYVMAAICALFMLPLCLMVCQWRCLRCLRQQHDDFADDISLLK
Chain of human Aurora Kinase A - serine/threonine-protein Kinase 6 (AurA), AURKA (gene 6790) (O14965 whole entry, looked up): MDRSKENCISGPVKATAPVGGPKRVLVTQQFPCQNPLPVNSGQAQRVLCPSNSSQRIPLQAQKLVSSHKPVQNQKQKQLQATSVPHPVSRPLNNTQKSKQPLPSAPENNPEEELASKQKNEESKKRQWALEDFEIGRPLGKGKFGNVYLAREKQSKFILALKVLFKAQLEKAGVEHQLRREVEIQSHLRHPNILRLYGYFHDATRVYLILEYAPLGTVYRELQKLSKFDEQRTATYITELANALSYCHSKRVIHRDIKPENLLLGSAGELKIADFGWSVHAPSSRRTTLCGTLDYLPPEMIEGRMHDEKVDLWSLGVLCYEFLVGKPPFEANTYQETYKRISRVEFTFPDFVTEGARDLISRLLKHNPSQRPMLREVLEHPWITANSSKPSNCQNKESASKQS
Chain of human Casein Kinase 1-delta (CK1D), CSNK1D (gene 1453) (P48730 whole entry, looked up): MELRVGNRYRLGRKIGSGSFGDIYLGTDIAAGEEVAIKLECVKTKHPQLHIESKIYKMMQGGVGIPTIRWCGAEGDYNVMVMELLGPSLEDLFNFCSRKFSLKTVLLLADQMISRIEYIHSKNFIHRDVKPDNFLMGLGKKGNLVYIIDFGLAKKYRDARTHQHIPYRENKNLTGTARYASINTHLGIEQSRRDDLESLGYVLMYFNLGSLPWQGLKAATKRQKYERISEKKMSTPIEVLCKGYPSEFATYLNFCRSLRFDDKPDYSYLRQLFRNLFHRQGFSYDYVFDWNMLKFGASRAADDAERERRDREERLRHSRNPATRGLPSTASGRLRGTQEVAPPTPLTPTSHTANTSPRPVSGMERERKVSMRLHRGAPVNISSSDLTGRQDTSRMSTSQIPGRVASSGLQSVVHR
Chain of human Colony Stimulating Factor 1 Receptor (CSF1R), CSF1R (gene 1436) (P07333 whole entry, looked up): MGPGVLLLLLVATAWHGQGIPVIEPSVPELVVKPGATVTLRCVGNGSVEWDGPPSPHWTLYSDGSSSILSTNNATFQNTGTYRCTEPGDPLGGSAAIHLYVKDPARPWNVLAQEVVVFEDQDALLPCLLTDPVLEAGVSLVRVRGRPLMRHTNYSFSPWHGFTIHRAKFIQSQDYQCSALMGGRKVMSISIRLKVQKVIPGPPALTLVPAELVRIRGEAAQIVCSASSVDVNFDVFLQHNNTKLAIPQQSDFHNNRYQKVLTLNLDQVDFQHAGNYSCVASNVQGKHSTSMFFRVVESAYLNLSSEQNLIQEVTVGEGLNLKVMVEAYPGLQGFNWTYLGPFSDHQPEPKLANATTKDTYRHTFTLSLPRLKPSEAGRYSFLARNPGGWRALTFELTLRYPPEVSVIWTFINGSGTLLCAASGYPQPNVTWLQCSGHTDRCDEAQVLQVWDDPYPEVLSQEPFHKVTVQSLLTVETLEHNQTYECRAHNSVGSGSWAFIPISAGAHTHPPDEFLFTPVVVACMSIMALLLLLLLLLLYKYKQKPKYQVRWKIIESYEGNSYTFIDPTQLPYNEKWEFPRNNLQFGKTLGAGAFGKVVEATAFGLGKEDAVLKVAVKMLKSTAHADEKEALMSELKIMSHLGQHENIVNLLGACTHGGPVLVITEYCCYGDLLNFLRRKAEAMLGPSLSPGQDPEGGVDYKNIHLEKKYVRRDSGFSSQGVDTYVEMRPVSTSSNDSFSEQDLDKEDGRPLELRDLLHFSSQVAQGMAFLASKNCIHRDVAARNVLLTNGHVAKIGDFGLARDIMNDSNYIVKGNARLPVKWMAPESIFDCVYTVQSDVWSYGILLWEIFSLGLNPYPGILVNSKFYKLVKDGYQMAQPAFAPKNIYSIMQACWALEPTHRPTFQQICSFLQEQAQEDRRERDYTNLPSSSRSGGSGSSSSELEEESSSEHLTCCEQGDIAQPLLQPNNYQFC
Chain of human Caspase 5 (CASP5), CASP5 (gene 838) (P51878 whole entry, looked up): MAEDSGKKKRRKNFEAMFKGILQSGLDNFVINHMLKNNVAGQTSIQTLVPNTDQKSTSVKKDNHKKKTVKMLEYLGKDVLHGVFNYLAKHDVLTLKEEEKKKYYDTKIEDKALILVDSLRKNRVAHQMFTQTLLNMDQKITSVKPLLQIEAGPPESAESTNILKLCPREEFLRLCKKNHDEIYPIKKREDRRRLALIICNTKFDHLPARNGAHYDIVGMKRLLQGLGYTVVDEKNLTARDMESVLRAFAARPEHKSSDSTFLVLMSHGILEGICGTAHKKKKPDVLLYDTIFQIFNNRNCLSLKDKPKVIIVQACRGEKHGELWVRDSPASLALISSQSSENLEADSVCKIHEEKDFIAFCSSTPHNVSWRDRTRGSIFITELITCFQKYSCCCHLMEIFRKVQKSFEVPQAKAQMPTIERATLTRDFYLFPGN
Chain of human Acid Phosphatase 1 (ACP1), ACP1 (gene 52) (P24666 whole entry, looked up): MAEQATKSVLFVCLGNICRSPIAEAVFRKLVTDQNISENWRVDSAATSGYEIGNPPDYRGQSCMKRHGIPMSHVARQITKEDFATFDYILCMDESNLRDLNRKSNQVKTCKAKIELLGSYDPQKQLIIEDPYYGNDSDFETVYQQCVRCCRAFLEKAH

Nc1ccc(-c2ccc(N)cc2)cc1
outcome [1]: inactive

O=C(O)C(F)(F)C(F)(F)C(F)(F)C(F)(F)C(F)(F)F
outcome [2]: inactive | outcome [3]: inactive

CC(C)(c1ccccc1)c1ccc(O)cc1
outcome [4]: inactive | AC50 [5]: 20.3 µM (active)

CCCCCCCCOC(=O)c1ccccc1C(=O)OCCCCCCCC
outcome [6]: inactive

O=NN(c1ccccc1)c1ccccc1
outcome [7]: inactive

O=S(=O)(O)C(F)(F)C(F)(F)C(F)(F)C(F)(F)C(F)(F)C(F)(F)F
outcome [2]: inactive | AC50 [5]: 1.85 µM (active) | outcome [8]: inactive | outcome [9]: inactive

CC#Cc1cc(C)nc(Nc2ccccc2)n1
outcome [2]: inactive

CCCCCCOC(=O)c1ccccc1C(=O)OCCCCCC
outcome [5]: inactive | outcome [8]: inactive

CCCCCCCCCc1ccc(O)cc1
outcome [5]: inactive

N#Cc1ccc(N(CC(N)=O)CC(F)(F)F)cc1C(F)(F)F
outcome [8]: inactive

Cc1ccccc1CO[C@@H]1C[C@@]2(C(C)C)CC[C@]1(C)O2
outcome [10]: inactive

Oc1ccc(C(c2ccc(O)cc2)(C(F)(F)F)C(F)(F)F)cc1
outcome [6]: inactive | AC50 [2]: 13.5 µM (active) | outcome [5]: inactive | outcome [7]: inactive | outcome [9]: inactive

Oc1c(Cl)c(Cl)c(Cl)c(Cl)c1Cl
outcome [5]: inactive

O=C(O)C(F)(F)C(F)(F)C(F)(F)C(F)(F)C(F)(F)C(F)(F)C(F)(F)C(F)(F)F
AC50 [2]: 36.7 µM (active) | outcome [11]: inactive | AC50 [12]: 12.8 µM (active) | AC50 [5]: 10.7 µM (active) | AC50 [13]: 13.1 µM (active) | outcome [7]: inactive | outcome [9]: inactive

COS(=O)(=O)OC
outcome [1]: inactive

C1CC2OC2CC1C1CO1 (centres undefined)
outcome [9]: inactive

ClC(Cl)=C(c1ccc(Cl)cc1)c1ccc(Cl)cc1
outcome [14]: inactive | outcome [5]: inactive

O=C(NC(=O)c1c(F)cccc1F)Nc1cc(Cl)c(OC(F)(F)C(F)F)c(Cl)c1
outcome [7]: inactive

Cc1ccc(O)c(C)c1
outcome [5]: inactive

O=C(N[C@H]1CN2CCC1CC2)c1cc2ccoc2cn1
outcome [1]: inactive

CCCN(CCC)N=O
outcome [2]: inactive | outcome [13]: inactive | outcome [3]: inactive | outcome [7]: inactive | outcome [9]: inactive

O=C(NC(=O)c1cc(F)c(F)cc1Cl)Nc1cc(F)ccc1N1CCC(C(=O)O)CC1
AC50 [5]: 7.81 µM (active)

CCC(C)(c1ccc(O)cc1)c1ccc(O)cc1
AC50 [5]: 11.2 µM (active)

O=C(O)C(F)(F)C(F)(F)C(F)(F)C(F)(F)C(F)(F)C(F)(F)C(F)(F)C(F)(F)C(F)(F)F
outcome [15]: inactive | AC50 [12]: 12.7 µM (active) | AC50 [5]: 3.53 µM (active)

CCNc1nc(NC(C)C)nc(SC)n1
outcome [16]: inactive | AC50 [17]: 6.58 µM (active) | outcome [10]: inactive | AC50 [7]: 16.3 µM (active)

CCC(C)(CC)c1cc(NC(=O)c2c(OC)cccc2OC)on1
AC50 [18]: 0.981 µM (active) | outcome [12]: inactive

Clc1ccc(C(Cl)(Cl)Cl)cc1
outcome [15]: inactive

C[C@]12CCC(=O)C=C1CC[C@@H]1[C@@H]2CC[C@@]2(C)[C@H]1CC[C@]2(C)O
AC50 [19]: 3.82 µM (active) and 2.41 µM (active) and 2.57 µM (active)

Cc1cc2c3c(c1)C(c1ccccc1)=N[C@@H](NC(=O)c1ccncc1)C(=O)N3CC2
outcome [13]: inactive

CO/C=C(/C(=O)OC)c1ccccc1COc1cccc(C(F)(F)F)n1
outcome [20]: inactive

Cc1cccc(C)c1N
outcome [5]: inactive | outcome [7]: inactive

C[C@]12CCC(=O)C=C1CC[C@@H]1[C@@H]2CC[C@]2(C)C(=O)CC[C@@H]12
outcome [6]: inactive | outcome [1]: inactive

CC(C)C(=O)OCC(C)(C)C(OC(=O)C(C)C)C(C)C (centres undefined)
outcome [2]: inactive | outcome [13]: inactive

CCC(C)c1cc([N+](=O)[O-])cc([N+](=O)[O-])c1O (centres undefined)
outcome [20]: inactive | outcome [7]: inactive

ClC1=C(Cl)[C@]2(Cl)[C@@H]3[C@@H]4C[C@@H]([C@H]5O[C@@H]45)[C@@H]3[C@@]1(Cl)C2(Cl)Cl
outcome [20]: inactive | outcome [9]: inactive

CCCCCCCCCC[N+](C)(C)CCCCCCCCCC
AC50 [6]: 12.4 µM (active)

CC1=C2C[C@H]3[C@@H](CC=C4C[C@@H](O)CC[C@@]43C)[C@@H]2CC[C@]12O[C@@H]1C[C@H](C)CN[C@H]1[C@H]2C
outcome [2]: inactive | outcome [11]: inactive | AC50 [8]: 12.5 µM (active) | outcome [13]: inactive | outcome [3]: inactive | outcome [9]: inactive
